From PubChem
A647 fluor = A647 region autofluorescence | max dye-equivalent concentration, M | 59,000 tested, under 10 active | Compound fluorescence, A647 channel (570/671 nm), Tris buffer;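 note: values scaled relative to a standard on each plate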
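Tris 100 mM pH 8.0; cpd + A647 stds pin-transferred; 15 min RT; CCD imager, ex 570/em 671. Output = A647-equivalent conc. per cpd conc.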
A488 fluor = A488 region autofluorescence | max dye equivalency, M | compound autofluorescence, A488 spectral region, dye equivalency; Compound Type: qHTS ECL - MLSMR | AID 591 | 59,000 tested, 0.1% active
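Read-out: relative fluorescence at 480/540 nm, expressed as Alexa 488 dye-equivalent concentration from a six-point A488 standard included per plate. Conditions: 100 mM Tris, pH 8.0; 15 min incubation, room temperature.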
Rhodamine fluor = compound autofluorescence in rhodamine spectral region | Rhodamine-region fluorescence, 547/598 nm, Tris buffer; active compounds read high | max dye-equivalent concentration, M | 59,000 tested, 0.05% active; in the data active = max dye-equivalent concentration above about 11 nM; inconclusive = between about 1.1 nM and that limit
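A six-point rhodamine series on each plate calibrates the signal. Compounds sit in 100 mM Tris (pH 8.0) for 15 min at ambient temperature before imaging through 547 nm/598 nm filters.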
Resorufin fluor = resorufin region autofluorescence. Compound fluorescence, resorufin region 547/598 nm, buffer; active compounds read high. 59,000 tested, 0.04% active. max dye-equivalent concentration, M
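Compounds in 100 mM Tris, pH 8.0, incubated 15 min at room temperature, then fluorescence read at 547 nm excitation/598 nm emission. Signal converted to dye-equivalent concentration via an on-plate six-point resorufin standard curve, per compound concentration.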
Texas Red fluor = compounds fluorescent in Texas Red spectral region | Compound fluorescence, Texas Red channel, 547/618 nm; active compounds read high | 59,000 tested, 0.06% active | max dye-equivalent concentration, M; in the data active = max dye-equivalent concentration above about 10 nM; inconclusive = between about 1.1 nM and that limit
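Fluorescence at ex 547/em 618 nm, normalized against an on-plate Texas Red standard series to give dye-equivalent concentration per compound concentration. Buffer 100 mM Tris, pH 8.0; 15 min RT incubation before CCD imaging.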
Fluorescein fluor = compound fluoresces in the fluorescein spectral region | 59,000 tested, 0.91% active | max fluorescein-equivalent concentration, M | Compound autofluorescence, 480/540 nm, fluorescein-equivalent; active compounds read high; in the data active = max fluorescein-equivalent concentration above about 10 nM; inconclusive = between about 1.1 nM and that limit
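Read-out is intrinsic compound fluorescence at 480/540 nm (excitation/emission), expressed as dye-equivalent concentration using a fluorescein standard series run on every plate. Compounds sat 15 min at room temperature in 100 mM Tris, pH 8.0.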
An asterisk follows results filed as active; i = inactive; u = inconclusive. Sampled rows, rich in hits. Any-hit rate of the full collection: about 0.96%. Unless noted, the rule behind the calls is not given here.

SMILES	A647 fluor	A488 fluor	Rhodamine fluor	Resorufin fluor	Texas Red fluor	Fluorescein fluor
Nc1ccc(CCNc2ncnc3c2ncn3[C@@H]2O[C@@H](CO)[C@H](O)[C@@H]2O)cc1	2.45e-08	i	i	i	i	u
N#Cc1cccc(-c2nc3cnc(Nc4ccccc4)nc3n(C[C@H]3CCCO3)c2=O)c1	1.8e-09	i	i	i	i	1.28e-08M*
O=c1[nH]c(=O)n([C@H]2C[C@H](O)[C@H](CO)O2)cc1/C=C\Br	1e-09	i	i	i	u	i
Cc1ccc(C2c3sc(=O)[nH]c3SC3C(=O)NC(=O)C32)cc1 (stereo not drawn)	1e-09	i	i	i	i	1.21e-08M*
COc1cc(O)c2c(O)c3c(c4c2c1[C@@]1(C4)C(C)=CCCC1(C)C)[C@H](O)[C@@]1(O)CC(=O)C(C(N)=O)=C(O)[C@]1(O)C3=O	1e-09	i	i	i	i	2.05e-08M*
O=C(O)c1ccccc1C1=Nc2ccc(O)cc2Oc2cc(O)ccc21	3.56e-08	u	u	u	1.27e-08M*	1.67e-07M*
C=C[C@H]1CN2CC[C@@H]1C[C@H]2[C@@H](O)c1ccnc2ccc(OC)cc12	6.12e-08	i	i	i	i	u
COCCn1c(=O)c(-c2ccc(OC)cc2)nc2cnc(Nc3ccccc3)nc21	1e-09	i	i	i	i	2.38e-08M*
COc1cc(OC)c(/C=C2/C(=O)Nc3ccccc32)c(OC)c1	2.38e-08	i	i	i	i	u
O=C(NC1CCCC1)C(c1ccsc1)N(Cc1ccco1)C(=O)Cc1cccs1 (stereo not drawn)	5.76e-08	i	i	i	i	1.11e-08M*
O=c1[nH]c2[nH]c(=S)[nH]c(=S)c2[nH]1	1e-09	i	i	i	i	i
CCCCn1c(CN2CCN(C)CC2)nc2ccccc21	1e-09	i	i	i	i	i
Cc1c(CCC#N)c(N2CCN(C3CCCCC3)CC2)n2c(nc3ccccc32)c1C#N	2e-09	i	i	i	i	1.07e-08M*
CC(=O)N1C(=O)C(=C2C=C(C)OC(C)=C2)c2ccccc21	1.88e-08	1.28e-08M*	i	i	i	2.26e-07M*
CN1CCc2c(sc3c2C(=O)NC(c2ccco2)N3)C1 (stereo not drawn)	4.33e-08	i	i	i	i	1.33e-08M*
C[C@H]1[C@H](C)CC[C@@]2(C(=O)O)CC[C@]3(C)C(=CC[C@H]4[C@@]5(C)C[C@@H](O)[C@H](O)[C@@](C)(CO)[C@@H]5CC[C@@]43C)[C@@H]12	1e-09	i	i	i	i	i
c1cnc(N2CCN(c3nc4ccccc4n4cnnc34)CC2)nc1	6.2e-09	i	i	i	i	i
COc1ccccc1C[C@@H](Cc1nc2ccccc2[nH]1)c1nc2ccccc2[nH]1	1.8e-09	i	i	i	i	u
CCSC1=NC(=O)/C(=C2/C=Cc3ccccc3N2CC)S1	7.5e-09	i	i	i	i	u
Cc1cccc(S(=O)(=O)c2c(N)n(Cc3ccco3)c3nc4ccccc4nc23)c1	1.45e-08	i	i	i	i	1.66e-08M*
Cc1ccc(C(=O)O[C@@H](C(=O)O)[C@@H](OC(=O)c2ccc(C)cc2)C(=O)O)cc1 (tested in a mixture with another compound)	5.69e-08	i	i	i	i	u
CN(C)/C=c1\sc2c(C#N)cc(C(=O)c3ccc(Br)cc3)n2c1=O	2.5e-08	4.29e-08M*	i	i	i	8.11e-07M*
CC(=O)[C@@H]1[C@H]2[C@@H](C(=O)[C@H]3OC[C@H]2O3)[C@@H]2C=Cc3ccccc3N12	2.05e-08	i	i	i	u	1.09e-08M*
C[C@@H]1c2ccccc2Cn2cc3c(c21)C(=O)c1cccc(OP(=O)(O)OCc2ccccc2)c1C3=O	8.7e-09	u	i	i	i	8.57e-08M*
COc1cccc(Cn2c(N)c(C#N)c3nc4ccccc4nc32)c1OC	3.21e-08	i	i	i	i	1.26e-08M*
SMILES	A647 fluor	A488 fluor	Rhodamine fluor	Resorufin fluor	Texas Red fluor	Fluorescein fluor
CO[C@@H]1/C=C\O[C@]2(C)Oc3c(C)c(O)c4c(O)c(cc(O)c4c3C2=O)NC(=O)/C(C)=C\C=C/[C@H](C)[C@@H](O)[C@H](C)[C@H](O)[C@H](C)[C@H](OC(C)=O)[C@@H]1C	1e-09	i	i	i	i	i
C[N@@+]1(CC[N@@+]2(C)CCC[C@H]2c2cccnc2)CCC[C@@H]1c1cccnc1	2.5e-09	i	i	i	i	i
O=C(O)CN(CCN(CC(=O)O)CC(=O)O)CC(=O)O.[Cu]	2.8e-09	i	i	i	u	i
O=c1c(-c2cccs2)nc2cnc(Nc3ccccc3)nc2n1C[C@H]1CCCO1	3.52e-08	u	i	i	i	4.25e-08M*
Cc1c(-n2cc(C(=O)c3ccccc3O)cc(C#N)c2=O)c(=O)n(-c2ccccc2)n1C	2.32e-08	u	i	i	i	3.75e-08M*
CN1CCN(Cc2nc3cccc4c3c([n+]2[O-])-c2ccccc2-4)CC1	1e-09	i	i	i	i	1.4e-08M*
O=S(=O)(NCCNC/C=C\c1ccc(Br)cc1)c1cccc2cnccc12	6.56e-08	i	i	i	i	u
Nc1ncn([C@@H]2O[C@@H](CO)[C@@H](O)[C@H]2O)c(=O)n1	1e-09	i	i	i	i	i
Cn1nc(-c2ccccc2)c2nc3ccccc3nc21	3.58e-08	2.73e-08M*	i	i	i	4.53e-07M*
O=S(=O)(Nc1nc2ccccc2[nH]1)c1ccccc1	7.5e-09	i	i	i	i	2.16e-08M*
CCOC(=O)c1cnc(-n2nc(C)cc2C)nc1NC	1.8e-09	i	i	i	i	1.02e-08M*
Nc1nc(N)c2nc(CNc3ccc(C(=O)N[C@H](CCC(=O)O)C(=O)O)cc3)cnc2n1	1e-09	i	i	i	i	u
O=C(O)c1ccc2c(c1C(=O)O)C(=O)OC2(c1ccc(O)cc1)c1ccc(O)cc1	4.2e-09	i	i	i	i	i
Cn1ncc(N=Cc2c(O)ccc3ccccc23)c1C(=O)N1CCOCC1	1e-09	i	i	i	i	1.67e-08M*
O=c1c(O)c(-c2ccc(O)c(O)c2)oc2c(OC[C@H]3O[C@@H](O)[C@@H](O)[C@H](O)[C@@H]3O)c(O)cc(O)c12	1.08e-08	i	i	i	i	i
C[C@@]12C(=O)OC(=O)[C@@]1(C)[C@H]1CC[C@@H]2O1	3.7e-09	i	i	i	u	u
O=C(O)c1ccncc1.O=C(O)c1ccncc1.[Cl][Pt]([Cl])([Cl])[Cl]	2.2e-09	i	i	i	i	u
